According to ChEMBL document CHEMBL1961873, “Compounds: GSK PKIS; Assays: Nanosyn kinase panel” (2012):

Legend:
[1] = biological target: Sphingosine kinase 1 (Homo sapiens) (UniProt Q9NYA1); conditions: at 1 µM;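 further: mean SPHK1 inhibition value reported from the GSK PKIS kinase panel screen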
[2] = biological target: T1, Sphingosine kinase 2 (Homo sapiens) (UniProt Q9NRA0); conditions: at 0.1 µM
T1 sequence (whole entry): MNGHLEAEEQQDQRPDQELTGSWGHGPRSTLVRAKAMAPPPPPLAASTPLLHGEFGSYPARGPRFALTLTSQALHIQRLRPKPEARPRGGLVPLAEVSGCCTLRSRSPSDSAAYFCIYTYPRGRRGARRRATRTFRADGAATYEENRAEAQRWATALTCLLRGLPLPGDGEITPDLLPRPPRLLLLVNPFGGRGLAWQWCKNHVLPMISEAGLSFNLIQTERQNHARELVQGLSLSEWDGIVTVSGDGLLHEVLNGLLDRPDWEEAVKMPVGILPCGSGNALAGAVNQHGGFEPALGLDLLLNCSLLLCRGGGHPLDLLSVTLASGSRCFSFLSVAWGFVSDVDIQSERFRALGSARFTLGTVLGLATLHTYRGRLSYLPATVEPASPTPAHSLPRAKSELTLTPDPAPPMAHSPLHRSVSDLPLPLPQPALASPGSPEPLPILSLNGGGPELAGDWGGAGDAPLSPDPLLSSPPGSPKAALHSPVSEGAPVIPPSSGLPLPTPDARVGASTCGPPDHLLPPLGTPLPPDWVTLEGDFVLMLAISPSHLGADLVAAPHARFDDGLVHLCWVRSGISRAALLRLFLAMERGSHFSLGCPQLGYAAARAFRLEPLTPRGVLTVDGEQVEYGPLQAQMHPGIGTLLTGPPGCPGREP

[3] = biological target: T1, Sphingosine kinase 2 (Homo sapiens); conditions: at 1 µM
[4] = biological target: Casein kinase II subunit alpha (Homo sapiens) (UniProt P68400); conditions: at 0.1 µM
[5] = biological target: Casein kinase II subunit alpha (Homo sapiens) (UniProt P68400); conditions: at 1 µM
[6] = biological target: T2, Inhibitor of nuclear factor kappa-B kinase subunit alpha (Homo sapiens) (UniProt O15111); conditions: at 0.1 µM
T2 sequence (whole entry): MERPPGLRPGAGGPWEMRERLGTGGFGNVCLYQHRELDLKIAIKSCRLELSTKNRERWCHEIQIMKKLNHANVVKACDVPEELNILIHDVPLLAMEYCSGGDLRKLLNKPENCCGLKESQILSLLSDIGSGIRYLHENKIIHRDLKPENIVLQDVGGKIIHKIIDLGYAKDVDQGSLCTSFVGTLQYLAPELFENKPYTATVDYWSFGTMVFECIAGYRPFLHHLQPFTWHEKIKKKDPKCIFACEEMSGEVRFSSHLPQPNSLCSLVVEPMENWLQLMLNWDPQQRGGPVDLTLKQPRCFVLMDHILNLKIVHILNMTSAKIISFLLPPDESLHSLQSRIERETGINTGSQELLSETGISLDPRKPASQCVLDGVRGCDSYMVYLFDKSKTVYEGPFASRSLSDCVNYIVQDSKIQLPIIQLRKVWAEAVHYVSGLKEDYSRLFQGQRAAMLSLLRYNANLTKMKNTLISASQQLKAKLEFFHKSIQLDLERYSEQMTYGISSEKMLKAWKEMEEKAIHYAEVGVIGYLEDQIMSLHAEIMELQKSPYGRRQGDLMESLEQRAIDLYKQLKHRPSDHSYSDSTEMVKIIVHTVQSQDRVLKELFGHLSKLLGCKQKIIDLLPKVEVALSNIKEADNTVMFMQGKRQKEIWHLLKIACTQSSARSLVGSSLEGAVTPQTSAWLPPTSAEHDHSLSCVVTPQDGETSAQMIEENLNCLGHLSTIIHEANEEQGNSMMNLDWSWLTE

[7] = biological target: T2, Inhibitor of nuclear factor kappa-B kinase subunit alpha (Homo sapiens); conditions: at 1 µM
[8] = biological target: T3, Inhibitor of nuclear factor kappa-B kinase subunit beta (Homo sapiens) (UniProt O14920); conditions: at 0.1 µM
T3 sequence (whole entry): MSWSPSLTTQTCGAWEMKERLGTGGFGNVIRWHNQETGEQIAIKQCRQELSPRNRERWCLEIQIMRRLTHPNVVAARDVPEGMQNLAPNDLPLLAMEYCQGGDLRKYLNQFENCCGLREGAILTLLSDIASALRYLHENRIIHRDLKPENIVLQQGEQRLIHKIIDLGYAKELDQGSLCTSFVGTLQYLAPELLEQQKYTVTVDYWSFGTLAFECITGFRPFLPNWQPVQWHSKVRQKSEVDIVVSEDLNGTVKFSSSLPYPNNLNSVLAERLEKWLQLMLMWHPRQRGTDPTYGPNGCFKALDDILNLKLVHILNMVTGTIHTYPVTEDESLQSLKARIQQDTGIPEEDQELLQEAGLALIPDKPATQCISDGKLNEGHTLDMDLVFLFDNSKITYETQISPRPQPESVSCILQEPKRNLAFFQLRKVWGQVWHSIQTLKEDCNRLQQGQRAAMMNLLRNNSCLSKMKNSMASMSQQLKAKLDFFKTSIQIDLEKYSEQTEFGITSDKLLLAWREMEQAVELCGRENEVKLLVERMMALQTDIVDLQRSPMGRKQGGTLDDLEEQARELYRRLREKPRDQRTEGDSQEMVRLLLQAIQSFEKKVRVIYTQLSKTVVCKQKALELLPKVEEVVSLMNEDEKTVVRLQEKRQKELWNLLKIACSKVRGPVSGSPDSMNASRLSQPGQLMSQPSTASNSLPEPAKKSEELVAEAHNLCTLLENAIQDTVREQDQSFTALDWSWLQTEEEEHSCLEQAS

[9] = biological target: T3, Inhibitor of nuclear factor kappa-B kinase subunit beta (Homo sapiens); conditions: at 1 µM
[10] = biological target: T4, Inhibitor of nuclear factor kappa-B kinase subunit epsilon (Homo sapiens) (UniProt Q14164); conditions: at 0.1 µM
T4 sequence (whole entry): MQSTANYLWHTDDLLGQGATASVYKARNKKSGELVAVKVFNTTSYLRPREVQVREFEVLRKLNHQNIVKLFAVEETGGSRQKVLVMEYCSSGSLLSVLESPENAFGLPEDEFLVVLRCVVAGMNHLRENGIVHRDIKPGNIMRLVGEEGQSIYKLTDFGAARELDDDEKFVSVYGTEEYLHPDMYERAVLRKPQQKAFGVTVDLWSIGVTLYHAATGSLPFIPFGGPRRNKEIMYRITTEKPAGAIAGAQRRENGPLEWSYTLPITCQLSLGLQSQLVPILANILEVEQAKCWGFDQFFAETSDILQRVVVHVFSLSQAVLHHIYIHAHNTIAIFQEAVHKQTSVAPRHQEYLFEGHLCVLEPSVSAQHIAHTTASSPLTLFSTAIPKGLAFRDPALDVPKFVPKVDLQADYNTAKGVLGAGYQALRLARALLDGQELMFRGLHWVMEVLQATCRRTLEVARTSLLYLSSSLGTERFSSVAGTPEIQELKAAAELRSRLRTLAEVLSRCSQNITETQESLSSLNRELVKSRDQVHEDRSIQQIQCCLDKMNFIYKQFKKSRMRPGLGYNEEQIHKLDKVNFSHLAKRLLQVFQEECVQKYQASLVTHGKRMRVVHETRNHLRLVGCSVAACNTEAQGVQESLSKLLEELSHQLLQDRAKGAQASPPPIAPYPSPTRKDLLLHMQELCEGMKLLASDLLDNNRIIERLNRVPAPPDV

[11] = biological target: T4, Inhibitor of nuclear factor kappa-B kinase subunit epsilon (Homo sapiens); conditions: at 1 µM
[12] = biological target: T5, Serine/threonine-protein kinase Nek1 (Homo sapiens) (UniProt Q96PY6); conditions: at 0.1 µM
T5 sequence (whole entry): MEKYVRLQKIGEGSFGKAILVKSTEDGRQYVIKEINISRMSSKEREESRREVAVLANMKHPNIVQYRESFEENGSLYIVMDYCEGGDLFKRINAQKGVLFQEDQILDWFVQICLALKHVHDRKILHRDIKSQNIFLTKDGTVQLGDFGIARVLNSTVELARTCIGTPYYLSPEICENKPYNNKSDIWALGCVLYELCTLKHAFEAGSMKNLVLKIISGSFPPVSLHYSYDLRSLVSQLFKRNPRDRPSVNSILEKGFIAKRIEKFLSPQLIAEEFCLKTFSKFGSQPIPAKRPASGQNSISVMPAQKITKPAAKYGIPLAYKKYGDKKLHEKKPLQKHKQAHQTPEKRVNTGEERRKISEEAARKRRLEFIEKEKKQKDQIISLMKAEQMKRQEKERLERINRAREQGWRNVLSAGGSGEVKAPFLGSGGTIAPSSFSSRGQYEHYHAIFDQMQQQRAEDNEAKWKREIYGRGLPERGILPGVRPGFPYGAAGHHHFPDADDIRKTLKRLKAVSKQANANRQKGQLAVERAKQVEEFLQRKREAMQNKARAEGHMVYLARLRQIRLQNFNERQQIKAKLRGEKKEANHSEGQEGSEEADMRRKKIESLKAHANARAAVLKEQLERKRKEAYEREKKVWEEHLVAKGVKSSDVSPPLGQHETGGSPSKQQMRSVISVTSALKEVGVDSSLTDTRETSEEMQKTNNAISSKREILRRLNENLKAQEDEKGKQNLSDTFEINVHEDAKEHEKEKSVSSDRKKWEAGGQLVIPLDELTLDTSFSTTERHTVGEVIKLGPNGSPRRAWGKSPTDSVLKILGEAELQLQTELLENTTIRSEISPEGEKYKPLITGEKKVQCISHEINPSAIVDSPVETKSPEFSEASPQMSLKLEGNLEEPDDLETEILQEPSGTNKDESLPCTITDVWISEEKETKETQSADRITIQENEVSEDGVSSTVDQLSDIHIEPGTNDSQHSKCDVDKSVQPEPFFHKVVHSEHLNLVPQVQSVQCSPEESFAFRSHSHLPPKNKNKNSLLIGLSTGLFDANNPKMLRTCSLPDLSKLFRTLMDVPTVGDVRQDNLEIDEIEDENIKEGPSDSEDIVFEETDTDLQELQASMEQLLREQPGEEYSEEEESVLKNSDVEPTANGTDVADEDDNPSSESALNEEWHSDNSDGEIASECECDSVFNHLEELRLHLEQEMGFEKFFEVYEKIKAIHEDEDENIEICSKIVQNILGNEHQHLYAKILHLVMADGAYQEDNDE

[13] = biological target: T5, Serine/threonine-protein kinase Nek1 (Homo sapiens); conditions: at 1 µM
[14] = biological target: T6, Serine/threonine-protein kinase Nek2 (Homo sapiens) (UniProt P51955); conditions: at 0.1 µM
T6 sequence (whole entry): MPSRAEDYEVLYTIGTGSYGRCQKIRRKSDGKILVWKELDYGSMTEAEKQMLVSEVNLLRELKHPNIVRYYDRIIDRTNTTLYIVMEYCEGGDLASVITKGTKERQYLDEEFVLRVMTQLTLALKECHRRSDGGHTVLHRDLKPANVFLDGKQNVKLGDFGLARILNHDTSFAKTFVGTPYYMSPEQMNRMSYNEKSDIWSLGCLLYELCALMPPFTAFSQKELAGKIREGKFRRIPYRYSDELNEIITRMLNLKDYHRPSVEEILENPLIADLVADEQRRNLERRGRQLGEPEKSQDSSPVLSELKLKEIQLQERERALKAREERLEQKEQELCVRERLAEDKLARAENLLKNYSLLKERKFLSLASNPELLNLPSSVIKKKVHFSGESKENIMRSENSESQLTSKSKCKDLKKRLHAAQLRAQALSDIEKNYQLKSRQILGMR

[15] = biological target: T6, Serine/threonine-protein kinase Nek2 (Homo sapiens); conditions: at 1 µM
[16] = biological target: Serine/threonine-protein kinase Nek6 (Homo sapiens) (UniProt Q9HC98); conditions: at 0.1 µM
[17] = biological target: Serine/threonine-protein kinase Nek6 (Homo sapiens) (UniProt Q9HC98); conditions: at 1 µM
[18] = biological target: Serine/threonine-protein kinase Nek7 (Homo sapiens) (UniProt Q8TDX7); conditions: at 0.1 µM
[19] = biological target: Serine/threonine-protein kinase Nek7 (Homo sapiens) (UniProt Q8TDX7); conditions: at 1 µM
[20] = biological target: T7, Serine/threonine-protein kinase Nek9 (Homo sapiens) (UniProt Q8TD19); conditions: at 0.1 µM;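 further: reported value is the mean percent inhibition of NEK9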
T7 sequence (whole entry): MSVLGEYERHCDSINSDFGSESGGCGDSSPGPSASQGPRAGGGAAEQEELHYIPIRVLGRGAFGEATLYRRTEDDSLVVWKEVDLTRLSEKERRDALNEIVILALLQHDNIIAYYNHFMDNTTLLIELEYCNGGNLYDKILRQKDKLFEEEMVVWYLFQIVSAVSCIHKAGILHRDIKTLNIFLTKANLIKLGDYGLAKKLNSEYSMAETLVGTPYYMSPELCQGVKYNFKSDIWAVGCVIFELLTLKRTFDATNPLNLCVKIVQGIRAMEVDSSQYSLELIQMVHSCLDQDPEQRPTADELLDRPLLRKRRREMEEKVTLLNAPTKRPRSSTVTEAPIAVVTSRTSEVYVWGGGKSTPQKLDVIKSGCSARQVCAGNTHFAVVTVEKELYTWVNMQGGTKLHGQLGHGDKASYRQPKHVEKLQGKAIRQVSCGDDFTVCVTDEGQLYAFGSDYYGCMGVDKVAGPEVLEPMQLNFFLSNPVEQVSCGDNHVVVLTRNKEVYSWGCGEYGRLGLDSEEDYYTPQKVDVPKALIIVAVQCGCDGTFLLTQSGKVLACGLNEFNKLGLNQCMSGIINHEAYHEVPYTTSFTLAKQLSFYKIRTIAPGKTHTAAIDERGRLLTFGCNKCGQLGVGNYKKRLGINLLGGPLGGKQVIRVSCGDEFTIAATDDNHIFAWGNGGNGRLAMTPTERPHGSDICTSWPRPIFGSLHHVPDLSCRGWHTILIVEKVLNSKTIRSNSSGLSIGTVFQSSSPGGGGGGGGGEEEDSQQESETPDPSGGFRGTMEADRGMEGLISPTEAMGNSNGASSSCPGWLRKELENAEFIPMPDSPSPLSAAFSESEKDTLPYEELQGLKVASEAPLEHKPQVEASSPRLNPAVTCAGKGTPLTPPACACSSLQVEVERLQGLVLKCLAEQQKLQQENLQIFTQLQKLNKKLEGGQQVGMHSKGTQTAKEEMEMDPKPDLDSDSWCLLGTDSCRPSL

Sequence of Serine/threonine-protein kinase Nek6 (Homo sapiens) (Q9HC98 whole entry): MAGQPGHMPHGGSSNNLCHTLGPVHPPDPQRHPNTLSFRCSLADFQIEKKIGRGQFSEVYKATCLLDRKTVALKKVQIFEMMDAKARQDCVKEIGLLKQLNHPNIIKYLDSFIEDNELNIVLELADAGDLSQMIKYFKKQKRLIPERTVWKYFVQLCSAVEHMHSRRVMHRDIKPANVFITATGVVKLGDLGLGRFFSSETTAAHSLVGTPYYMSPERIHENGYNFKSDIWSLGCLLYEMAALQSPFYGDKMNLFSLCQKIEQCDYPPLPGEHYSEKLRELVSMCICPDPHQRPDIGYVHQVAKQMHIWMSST
Sequence of Casein kinase II subunit alpha (Homo sapiens) (P68400 whole entry, looked up): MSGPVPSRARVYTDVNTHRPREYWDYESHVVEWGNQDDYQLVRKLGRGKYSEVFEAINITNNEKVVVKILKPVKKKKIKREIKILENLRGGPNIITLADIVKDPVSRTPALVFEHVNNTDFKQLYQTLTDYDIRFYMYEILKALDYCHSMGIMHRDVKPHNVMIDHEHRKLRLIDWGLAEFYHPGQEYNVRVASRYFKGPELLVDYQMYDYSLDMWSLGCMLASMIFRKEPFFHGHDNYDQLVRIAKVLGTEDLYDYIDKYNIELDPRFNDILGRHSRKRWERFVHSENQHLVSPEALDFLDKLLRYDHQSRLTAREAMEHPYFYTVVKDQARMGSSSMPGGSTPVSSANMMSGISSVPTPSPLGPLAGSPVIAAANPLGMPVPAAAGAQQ
Sequence of Serine/threonine-protein kinase Nek7 (Homo sapiens) (Q8TDX7 whole entry, looked up): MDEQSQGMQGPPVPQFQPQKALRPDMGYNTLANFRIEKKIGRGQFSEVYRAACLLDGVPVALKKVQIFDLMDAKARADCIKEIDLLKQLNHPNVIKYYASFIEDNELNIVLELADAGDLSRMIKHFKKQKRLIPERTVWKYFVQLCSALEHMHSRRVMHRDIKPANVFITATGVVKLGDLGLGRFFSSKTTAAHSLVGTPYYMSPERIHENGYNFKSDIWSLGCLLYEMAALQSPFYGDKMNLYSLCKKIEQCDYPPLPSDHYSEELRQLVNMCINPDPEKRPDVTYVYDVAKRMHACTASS
Sequence of Sphingosine kinase 1 (Homo sapiens) (Q9NYA1 whole entry): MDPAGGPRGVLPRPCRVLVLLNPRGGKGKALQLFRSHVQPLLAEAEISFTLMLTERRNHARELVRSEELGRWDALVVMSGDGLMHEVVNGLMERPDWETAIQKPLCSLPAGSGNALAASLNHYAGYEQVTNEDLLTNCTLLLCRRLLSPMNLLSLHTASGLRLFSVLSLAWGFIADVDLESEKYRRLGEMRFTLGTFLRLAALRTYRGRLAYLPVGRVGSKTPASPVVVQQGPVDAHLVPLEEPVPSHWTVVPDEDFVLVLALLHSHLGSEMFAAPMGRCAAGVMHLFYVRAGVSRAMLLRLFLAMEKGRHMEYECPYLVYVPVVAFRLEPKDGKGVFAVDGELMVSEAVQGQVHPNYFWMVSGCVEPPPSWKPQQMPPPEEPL

Compound | inhibition [1] | inhibition [2] | inhibition [3] | inhibition [4] | inhibition [5] | inhibition [6] | inhibition [7] | inhibition [8] | inhibition [9] | inhibition [10] | inhibition [11] | inhibition [12] | inhibition [13] | inhibition [14] | inhibition [15] | inhibition [16] | inhibition [17] | inhibition [18] | inhibition [19] | inhibition [20]
COc1cc(Nc2ncc(-c3ccccc3)o2)cc(OC)c1OC | 0.49% | 1.41% | -0.15% | 0.33% | 4.02% | 2.97% | 4.62% | 0.7% | 4.06% | 0.76% | 1.15% | -1.04% | 1.71% | -1.53% | -0.62% | -1.01% | -3.53% | -3.32% | 3.67% | 5.06%
COC(=O)Nc1nc2ccc(Sc3ccc(NC(=O)Nc4cc(C(F)(F)F)ccc4F)cc3)cc2[nH]1 | 4.23% | -0.54% | -0.1% | 2.02% | 6.92% | 2.75% | -2% | -0.76% | -1.08% | -0.58% | -1.36% | -0.58% | 1.18% | 0.6% | -0.82% | 0.73% | -0.98% | -0.35% | -3.05% | -1.77%
